Drawing on PubChem BioAssay (NCI), this text covers growth for eight molecules.

Among the test systems are NCI-H23 lung; NCI-H226 lung; NCI-H322M lung; HOP-62 NSCLC; NCI-H460 lung; NCI-H522 lung; A549/ATCC NSCLC; 786-0 renal; COLO 205 colon; DU-145 prostate; K-562 leukemia; MALME-3M melanoma; MDA-MB-231 breast; RXF 393 renal; SF-268 CNS; SF-295 CNS; SF-539 CNS; UACC-257 melanoma; M14 melanoma.
Common to all, as to test: NCI-60 one-dose screen, 48 h (100 = growth as untreated, 0 = no growth, -100 = all killed)
Holding throughout (settings): 10 µM unless noted

Compounds without any hit were thinned out: in the full panel of roughly 83,000, 20% have a hit.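 Cell lines were cultured in 96-well plates, exposed to a single compound concentration, and assessed for percent growth 48 hours later.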 A number with no mark means an inactive call. Calls of active or inactive are those of the source. The calls were made as follows: active = growth percent below 10; inactive = the rest.

With `COc1ccc(CCN2C(=O)CSC2=S)cc1`, the growth in the assay with NCI-H23 lung was 103%; with NCI-H226 lung it was 115%; in the assay with NCI-H322M lung, 99.4%; with HOP-62 NSCLC it was 104%; in the assay with NCI-H460 lung, 103%; in the assay on NCI-H522 lung, 69.3%. Further, the growth with A549/ATCC NSCLC was 102%; with 786-0 renal, 87.3%; in the assay with COLO 205 colon, 117%; in the assay with DU-145 prostate it was 41%; with K-562 leukemia it was 51.4%; in the assay on MALME-3M melanoma it was 98%. Besides, the growth with MDA-MB-231 breast was 79.6%; with RXF 393 renal, 89.7%; in the assay with SF-268 CNS, 100%; with SF-295 CNS, 97.6%; with SF-539 CNS, 84.7%; in the assay on UACC-257 melanoma, 98.9%. The growth in the assay with M14 melanoma is 101%.

In the case of `CNCc1cccc2c1OCCCCCCC(C)(O)CC(C)(C)S(=O)(=O)c1ccc(cc1)-c1cnc(N)c(n1)C(=O)N2` (stereo not given), the growth is 9.01% (active) with NCI-H23 lung; 43.5% in the assay on NCI-H226 lung; 46.2% with NCI-H322M lung; 59.2% in the assay with HOP-62 NSCLC; -56.3% (active) in the assay on NCI-H460 lung; -66.8% (active) with NCI-H522 lung. The growth was 11.4% with A549/ATCC NSCLC; -11.9% (active) in the assay on 786-0 renal; -48.2% (active) in the assay on COLO 205 colon; 9.36% (active) in the assay on DU-145 prostate; -29.3% (active) in the assay on K-562 leukemia; -58.7% (active) in the assay with MALME-3M melanoma. The growth in the assay on MDA-MB-231 breast was -6.41% (active); in the assay on RXF 393 renal, -90.7% (active); in the assay with SF-268 CNS, 13.2%; in the assay with SF-295 CNS, 10.9%; in the assay with SF-539 CNS it was -72% (active); with UACC-257 melanoma, 18.1%. Moreover, the growth in the assay with M14 melanoma was -88.9% (active).

With `Cc1ccc2sc3c(c2c1)OC(N)=C(C#N)C3c1cccc(F)c1` (stereo not given), the growth in the assay with NCI-H23 lung is 22.4%; with NCI-H226 lung, -22.2% (active); with NCI-H322M lung, 42.5%; with HOP-62 NSCLC, 9.3% (active); with NCI-H460 lung, -13.4% (active); in the assay on NCI-H522 lung, -33.7% (active). Moreover, the growth is 11.5% in the assay on A549/ATCC NSCLC; 11.7% in the assay with 786-0 renal; -40.3% (active) in the assay on COLO 205 colon; -9.41% (active) in the assay with DU-145 prostate; 7.14% (active) with K-562 leukemia; 43.3% with MALME-3M melanoma. In addition, the growth with MDA-MB-231 breast was 23.5%; in the assay with RXF 393 renal, -30.8% (active); in the assay on SF-268 CNS, 25.8%; in the assay with SF-295 CNS, 1.52% (active); in the assay on SF-539 CNS, -1.16% (active); with UACC-257 melanoma, 60.8%.

Consider `COc1ccc([C@H]2[C@H](O)C(=O)N2c2cc(OC)c(OC)c(OC)c2)cc1F`, for which the growth with NCI-H23 lung was 22.2%; in the assay with NCI-H226 lung, 32.6%; with NCI-H322M lung, 50.8%; in the assay on HOP-62 NSCLC, 23.7%; in the assay with NCI-H460 lung, 4.56% (active); in the assay on NCI-H522 lung, -56% (active). In addition, the growth is 18.5% with A549/ATCC NSCLC; 12% in the assay on 786-0 renal; -79.1% (active) with COLO 205 colon; 14.6% in the assay on DU-145 prostate; 8.75% (active) in the assay on K-562 leukemia; 65.9% in the assay with MALME-3M melanoma. Further, the growth with MDA-MB-231 breast is 24.5%; in the assay on RXF 393 renal it was 27%; in the assay on SF-268 CNS, 37.4%; in the assay on SF-295 CNS, 8.48% (active); in the assay on SF-539 CNS it was -5.31% (active); with UACC-257 melanoma it was 57.7%.

For the molecule `CCNC(=O)N1CCc2cc(OC)c(OCCc3ccc(OC)nc3)cc2C1c1ccc(OC)cc1C` (stereo not given), the growth is 44.8% in the assay on NCI-H23 lung; 38.5% with NCI-H226 lung; 55.6% in the assay on NCI-H322M lung; 31% in the assay with HOP-62 NSCLC; 3.64% (active) with NCI-H460 lung; 19.4% in the assay on NCI-H522 lung. Moreover, the growth with A549/ATCC NSCLC is 30.4%; in the assay on 786-0 renal it was 22.9%; with COLO 205 colon, 29.3%; in the assay with DU-145 prostate, 40.6%; with K-562 leukemia it was 20%; in the assay with MALME-3M melanoma, 49.5%. Besides, the growth in the assay with MDA-MB-231 breast was 52.8%; with RXF 393 renal, 24.7%; with SF-268 CNS, 32.9%; in the assay on SF-295 CNS, 18.2%; in the assay on SF-539 CNS, 22.6%; in the assay with UACC-257 melanoma, 47%. Further, the growth in the assay on M14 melanoma was 29.7%.

As to `c1cn2c(ccc3nc(-c4cn[nH]c4)c4c(c32)CCCC4)n1`, the growth in the assay on NCI-H23 lung is 69.2%; in the assay on NCI-H226 lung, 73.6%; in the assay on NCI-H322M lung it was 75.8%; in the assay with HOP-62 NSCLC, 71.8%; with NCI-H460 lung it was 43.9%; in the assay with NCI-H522 lung, 62.8%. The growth in the assay with A549/ATCC NSCLC is 62.5%; in the assay on 786-0 renal, 55.3%; in the assay on COLO 205 colon, 95.5%; in the assay with DU-145 prostate, 52%; in the assay on K-562 leukemia it was 85.6%; in the assay on MALME-3M melanoma it was 29%. For the same molecule, the growth in the assay on MDA-MB-231 breast is 77.1%; in the assay on RXF 393 renal, 43.6%; in the assay on SF-268 CNS it was 77.5%; in the assay with SF-295 CNS, 42.6%; in the assay with SF-539 CNS, 63.9%; in the assay on UACC-257 melanoma, 63.5%. In addition, the growth in the assay with M14 melanoma is 32.1%.

`O=C1/C(=C/C=C/c2ccco2)SC(=S)N1C1CCCCC1`: the growth with NCI-H23 lung was 91.3%; with NCI-H226 lung, 105%; with NCI-H322M lung, 97.4%; in the assay on HOP-62 NSCLC it was 102%; in the assay on NCI-H460 lung, 95.7%; in the assay with NCI-H522 lung, 75.9%. Besides, the growth is 86.8% in the assay with A549/ATCC NSCLC; 106% with 786-0 renal; 72.9% with COLO 205 colon; 95% in the assay with DU-145 prostate; 83.5% in the assay with K-562 leukemia; 83.6% with MALME-3M melanoma. Further, the growth was 74% with MDA-MB-231 breast; 47.7% with RXF 393 renal; 109% in the assay on SF-268 CNS; 97.6% with SF-295 CNS; 94.8% in the assay on SF-539 CNS; 67.7% in the assay with UACC-257 melanoma. In addition, the growth in the assay with M14 melanoma is 93.8%.

As for `COc1cccc2c1CN(C(=O)c1ccc(O)c(C(=O)N3Cc4ccc(OCCC[P+](c5ccccc5)(c5ccccc5)c5ccccc5)cc4C3)c1)C2`, the growth in the assay with NCI-H23 lung is 75.4%; with NCI-H226 lung it was 86.9%; with NCI-H322M lung it was 99.1%; with HOP-62 NSCLC, 102%; with NCI-H460 lung, 61.4%; in the assay with NCI-H522 lung, 78%. Besides, the growth is 101% in the assay on A549/ATCC NSCLC; 103% in the assay on 786-0 renal; 54% in the assay on COLO 205 colon; 89.1% in the assay with DU-145 prostate; 22.6% with K-562 leukemia; 70.8% in the assay on MALME-3M melanoma. The growth in the assay on MDA-MB-231 breast was 86.9%; in the assay on RXF 393 renal, 104%; in the assay on SF-268 CNS, 80.5%; with SF-295 CNS, 76.3%; in the assay with SF-539 CNS it was 64.4%; in the assay on UACC-257 melanoma, 44.8%. For the same molecule, in the assay with M14 melanoma, the growth is 89.3%.
